Screening data from PubChem.
Most compounds without a hit are left out; they make up all but 21% or so of the library.
DT40 TDP1 no CPT: qHTS for Inhibitors of human tyrosyl-DNA phosphodiesterase 1 (TDP1): qHTS in cells in absence of CPT. DT40 Tdp1-/- hTDP1 cells, no CPT, ATP luminescence, 48 h. 420,000 tested, 15% active. Potency, µM (series often up to 46.2 µM), inactives show at the highest dose activity change, negative = growth inhibition, actives largely listed as inhibitors. AID 686978, 2013; note: potency is the fitted concentration of half-maximal effect; % is set by controls: 0 for no effect and ±100 for the full control effect; nearly all actives have a fitted effect of over 55% in size
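No-CPT arm: Tdp1-/-;hTDP1 DT40 cells (400/well) plus compounds, incubated ≥48 hr at 37 °C. Readout CellTiter-Glo luminescence.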
IL1B secr inh: qHTS for Inhibitors of Inflammasome Signaling: IL-1-beta AlphaLISA Primary Screen; 360,000 tested, 4.7% active; AID 743279, 2014; activity change, % at 57.5 µM; THP-1 LPS/ATP IL-1B secretion, AlphaLISA, 16 h; active compounds read low; in the data active = activity change below about -50%; inconclusive = mostly about -30% to -49%; note: % is set by controls: 0 for no effect and ±100 for the full control effect
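Secreted IL-1B measured by AlphaLISA bead assay after 16 h compound exposure of THP-1 cells; compounds (final up to 57.5 uM) added 1 h before LPS (250 ng/mL) and ATP (1.25 mM) stimulation; lower signal means less secretion.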
DRD3 antagonist: qHTS of D3 Dopamine Receptor Antagonist: qHTS | 360,000 tested, 2.5% active | max response, negative = inhibition, % | D3R cells, DiscoveRx beta-arrestin luminescence, antagonist mode; active compounds read low | AID 652054, 2013 | D(3) dopamine receptor (Homo sapiens), P35462; in the data active = max response below about -50%; inconclusive = no clear call, values can overlap the other calls; note: % is set by controls: 0 for no effect and ±100 for the full control effect
Target sequence (P35462 whole entry, looked up): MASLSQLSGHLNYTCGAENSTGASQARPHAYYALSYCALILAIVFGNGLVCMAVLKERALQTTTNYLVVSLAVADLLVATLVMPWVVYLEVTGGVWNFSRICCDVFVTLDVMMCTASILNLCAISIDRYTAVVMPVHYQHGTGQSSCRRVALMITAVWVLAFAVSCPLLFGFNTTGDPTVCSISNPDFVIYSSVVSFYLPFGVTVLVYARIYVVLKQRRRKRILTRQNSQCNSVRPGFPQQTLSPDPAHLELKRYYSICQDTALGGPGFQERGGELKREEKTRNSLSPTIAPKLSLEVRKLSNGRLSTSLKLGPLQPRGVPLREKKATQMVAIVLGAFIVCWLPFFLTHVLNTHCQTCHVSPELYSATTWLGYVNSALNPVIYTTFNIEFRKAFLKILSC
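Cells expressing the human receptor were seeded at 1500 cells/well, incubated overnight at 37 degrees C in 5% CO2, then exposed to library compounds with dopamine controls for 90 minutes at 37 degrees C before luminescent detection.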
ClpP mod: qHTS Assay for Activators of ClpP. ATP-dependent Clp protease proteolytic subunit (Bacillus subtilis (strain 168)), P80244. 340,000 tested, 1.9% active. AID 651965, 2013. purified B. subtilis ClpP, FRET peptide cleavage, 20 min. Potency, µM (series often up to 57.5 µM), for inactives: at the top dose activity change, negative = active; active = well fitted falling curve with a large enough effect; inconclusive = small, poorly fitted or top-dose-only effect; inactive = no such curve, though single readings can be large or run the other way; note: potency is the fitted concentration of half-maximal effect; the source files actives as falling curves though it sought activators and does not explain the sign; nearly all actives have a fitted effect of over 65% in size
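ClpP 10 microg/mL final, pH 8 Tris/KCl buffer with BSA, glycerol, Tween-20; compound pinned in; FRET-FV substrate; RT 20 min; Ex320/Em430; ΔFRET vs ADEP 5.8 microM, DMSO, no enzyme.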
TDP1 cell CPT: qHTS for Inhibitors of human tyrosyl-DNA phosphodiesterase 1 (TDP1): qHTS in cells in presence of CPT; chicken DT40 Tdp1-/-;hTDP1 cells + 20 nM CPT, ATP luminescence, 48 h; Potency, µM (top dose mostly 46.2 µM), inactives show at the top dose activity change, negative = growth inhibition, actives largely listed as inhibitors; 420,000 tested, 12% active; AID 686979, 2013; note: potency is the fitted concentration of half-maximal effect; % is set by controls: 0 for no effect and ±100 for the full control effect; nearly all actives have a fitted effect of over 55% in size
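Cell growth measured by CellTiter-Glo luminescence after a minimum 48 h, 37 C compound exposure with 20 nM CPT in Tdp1-knockout DT40 cells stably expressing hTDP1, seeded 400/well; qHTS titration format.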
DRD3 agonist: qHTS of D3 Dopamine Receptor Agonist: qHTS | max activation, % | D3R DiscoveRx beta-arrestin cells, luminescence, 90 min | AID 652048, 2013 | 410,000 tested, 0.58% active | D(3) dopamine receptor (Homo sapiens), P35462; in the data active = max activation above about 30%; note: 0% is about no effect
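Agonist-mode cell screen: cells plated at 1500/well and incubated overnight at 37 °C, then exposed to library compounds for 90 min at 37 °C. Detection reagent was added for 30–60 min at room temperature, and luminescence was read.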
Starred values were filed as active, the others as inactive. Unless noted, calls come from the whole dose curve; as a rule, active = well fitted inhibition curve with a large enough effect; inconclusive = small, poorly fitted or top-dose-only effect; inactive = flat fitted curve, though single readings scatter.

`CC(Sc1nc2ccccc2s1)C(=O)NC1CCCc2ccccc21` (configuration not stated) gave DT40 TDP1 no CPT 23µM*, IL1B secr inh inconclusive, DRD3 antagonist -15, ClpP mod -27%, TDP1 cell CPT inconclusive and DRD3 agonist -4.
`Cc1cccc(N(C(=O)CCC(=O)Nc2nccs2)C(C(=O)NC(C)(C)C)c2ccc(O)cc2)c1` (configuration not stated) gave DT40 TDP1 no CPT -29%, IL1B secr inh -8, DRD3 antagonist 1, TDP1 cell CPT -12% and DRD3 agonist 16.
For COc1ccc(CC(N)c2csc(NC(=O)c3ccccc3OC)n2)cc1 (configuration not stated) the results were DT40 TDP1 no CPT -25%, IL1B secr inh -7, DRD3 antagonist 15, ClpP mod 0%, TDP1 cell CPT inconclusive and DRD3 agonist 2.
`CCCCNc1c(-c2ccc(SC3CCCCC3)c(OC)c2)nc2ccc(Cl)cn12` gave DT40 TDP1 no CPT 16µM*, IL1B secr inh -19, DRD3 antagonist 1, ClpP mod -15%, TDP1 cell CPT inconclusive and DRD3 agonist -18.
For N#Cc1ccc(-c2cn(-c3ccccc3)c3[n+]2CCCS3)cc1 the results were DT40 TDP1 no CPT -23%, IL1B secr inh 13, DRD3 antagonist 7, TDP1 cell CPT 5% and DRD3 agonist 10.
Screening S=C1NCCc2ccc(Cl)cc2C1c1ccccc1Cl (configuration not stated) returned DT40 TDP1 no CPT inconclusive, IL1B secr inh -1, DRD3 antagonist -71*, ClpP mod 0%, TDP1 cell CPT inconclusive and DRD3 agonist -2.
Screening O=C1N=C(N2CCCC2C(=O)O)S/C1=C\c1ccco1 (configuration not stated) returned DT40 TDP1 no CPT 18µM*, IL1B secr inh -1, DRD3 antagonist 14, TDP1 cell CPT 8.2µM* and DRD3 agonist -6.
Screening CN(C)CCCNC(=S)N(CCCO)Cc1cc2cc3c(cc2[nH]c1=O)OCO3 returned DT40 TDP1 no CPT 18%, IL1B secr inh 6, DRD3 antagonist -7, ClpP mod 4%, TDP1 cell CPT -18% and DRD3 agonist -2.
`Cc1ccc2[nH]c(C(=O)N/N=C/c3ccccc3O)c(C)c2c1` gave DT40 TDP1 no CPT 4.6µM*, IL1B secr inh 96, DRD3 antagonist 11, ClpP mod -1%, TDP1 cell CPT 4.6µM* and DRD3 agonist 0.
For COCCCn1c(SCC(=O)Nc2ccc(C(C)=O)cc2)nc2ccccc2c1=O the results were DT40 TDP1 no CPT 21µM*, IL1B secr inh -20, DRD3 antagonist 1, ClpP mod 0%, TDP1 cell CPT inconclusive and DRD3 agonist 0.
C=CCc1cccc(/C=N/NC(=O)c2ccccc2OC)c1O was read as DT40 TDP1 no CPT inconclusive, IL1B secr inh 178, DRD3 antagonist -6, ClpP mod 6%, TDP1 cell CPT inconclusive and DRD3 agonist 2.
Screening O=c1cc(-c2cccc(Br)c2)nc(-c2ccccc2F)o1 returned DT40 TDP1 no CPT 18µM*, IL1B secr inh 11, DRD3 antagonist 4, ClpP mod inconclusive, TDP1 cell CPT 26µM* and DRD3 agonist 16.
`N#CC(=C=[N-])c1nc2ccccc2nc1-[n+]1cccc(NC(=O)c2ccccc2)c1` gave DT40 TDP1 no CPT -20%, IL1B secr inh -24, DRD3 antagonist -18, ClpP mod 3%, TDP1 cell CPT -26% and DRD3 agonist -11.
COCCC(=O)N1CCCC(C(=O)c2ccc3c4c(cccc24)CC3)C1 (configuration not stated) was read as DT40 TDP1 no CPT inconclusive, IL1B secr inh 27, DRD3 antagonist -12, ClpP mod -1%, TDP1 cell CPT inconclusive and DRD3 agonist -6.
Fc1ccc(CSc2nnc(-c3cccnc3)o2)cc1 was read as DT40 TDP1 no CPT -15%, IL1B secr inh -12, DRD3 antagonist -23, ClpP mod 0%, TDP1 cell CPT -9% and DRD3 agonist -13.
